# Shown are actives, neighbours in structure and some others; about 1% of the full set was active somewhere.
# FEN1 inhibitor – qHTS Assay for the Inhibitors of Human Flap endonuclease 1 (FEN1). 0.35% of 390,000 active. P39748. AID 588795, 2011. Potency, µM (titrated, usually from 114 µM), actives largely listed as inhibitors. Recombinant FEN1 flap cleavage, fluorescence, 15 min; further: nearly all actives have a fitted effect of over 65% in size
#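 Potency values derive from four-parameter Hill fits of normalized qHTS data. The reaction used 10 nM FEN1 preincubated 15 min at room temperature with compound, then 50 nM DNA substrate, read at 0 and 15 min.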
# WRN inhibitor – qHTS for Inhibitors of WRN Helicase; Bifunctional 3'-5' exonuclease/ATP-dependent helicase WRN (Homo sapiens), Q14191; WRN helicase unwinding, fluorescent forked duplex, kinetic; Potency, µM (titrated, usually from 114 µM), actives largely listed as inhibitors; 0.46% of 360,000 active; further: nearly all actives have a fitted effect of over 55% in size
#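 Enzyme (20 nM final) and test compound sit together 15 min at room temperature before substrate addition. Substrate is a single-forked duplex oligonucleotide (100 nM) labelled with fluorophore and quencher, with 2 mM ATP; helicase unwinding raises red fluorescence, read kinetically.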
# RECQ1 helicase – qHTS Assay for Inhibitors of RecQ-Like Dna Helicase 1 (RECQ1) | AID 2549, 2010 | RECQ1 DNA unwinding, red fluorescence kinetic read | Potency, µM (highest dose often 57.3 µM), actives largely listed as inhibitors | 0.54% of 240,000 active; further: nearly all actives have a fitted effect of over 30% in size
#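 RECQ1T1 50 nM; forked duplex (20 bp + 30-nt ss tails) 200 nM, ATP 2 mM final; pH 8.0, 2 mM MgCl2, 2.5 ug/ml poly(dI-dC); 15 min compound preincubation; discontinuous kinetic read over 2 h at RT.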
# L3MBTL1 inh – qHTS Assay for the Inhibitors of L3MBTL1; Potency, µM (top dose mostly 57.1 µM), actives largely listed as inhibitors; 0.66% of 230,000 active; AlphaScreen L3MBTL1–H3K9me1 peptide binding; further: nearly all actives have a fitted effect of over 60% in size
# Target sequence (Q9Y468 whole entry, looked up): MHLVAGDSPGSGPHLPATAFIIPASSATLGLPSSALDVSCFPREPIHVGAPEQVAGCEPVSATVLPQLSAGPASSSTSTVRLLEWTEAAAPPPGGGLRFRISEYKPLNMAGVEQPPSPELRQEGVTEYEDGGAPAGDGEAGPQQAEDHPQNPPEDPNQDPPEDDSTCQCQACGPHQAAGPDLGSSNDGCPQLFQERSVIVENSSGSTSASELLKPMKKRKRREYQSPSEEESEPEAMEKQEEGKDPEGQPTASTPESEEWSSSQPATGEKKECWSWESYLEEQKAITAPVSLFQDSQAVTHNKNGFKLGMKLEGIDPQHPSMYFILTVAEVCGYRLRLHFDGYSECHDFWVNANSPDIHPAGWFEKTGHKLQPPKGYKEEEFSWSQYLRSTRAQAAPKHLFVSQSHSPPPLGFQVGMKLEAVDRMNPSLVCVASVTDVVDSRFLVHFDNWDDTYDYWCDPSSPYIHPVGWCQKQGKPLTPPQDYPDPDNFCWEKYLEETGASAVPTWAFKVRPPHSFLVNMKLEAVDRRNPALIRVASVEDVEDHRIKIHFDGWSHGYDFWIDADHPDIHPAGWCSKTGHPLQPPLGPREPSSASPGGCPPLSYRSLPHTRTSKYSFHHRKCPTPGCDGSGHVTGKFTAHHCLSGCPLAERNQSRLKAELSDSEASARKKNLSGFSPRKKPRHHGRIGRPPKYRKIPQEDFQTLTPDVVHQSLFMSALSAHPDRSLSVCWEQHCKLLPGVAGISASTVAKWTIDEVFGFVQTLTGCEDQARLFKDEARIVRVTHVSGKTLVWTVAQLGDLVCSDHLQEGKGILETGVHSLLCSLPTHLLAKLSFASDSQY
#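 Displacement of a biotinylated histone H3(1-15) peptide monomethylated at Lys9 (75 nM) from L3MBTL1 (50 nM) was measured by AlphaScreen after a 30 min room-temperature compound incubation; cefsulodin titration served as intraplate control.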
# APE1 inh-1 – qHTS Assay for Inhibitors of the Human Apurinic/apyrimidinic Endonuclease 1 (APE1); DNA repair nuclease/redox regulator APEX1 (Homo sapiens), P27695; recombinant APE1, TAMRA/BHQ-2 abasic DNA cleavage fluorescence; Potency, µM (top dose mostly 65.8 µM), most hits filed as inhibitors; 0.35% of 350,000 active; AID 2517, 2012; further: nearly all actives have a fitted effect of over 55% in size
#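 Substrate: short duplex with […] THF abasic site, 5'-TAMRA and 3'-BHQ-2, 50 nM final. APE1 at 0.75 nM, preincubated 15 min RT with compound. Fluorescence increase from first to third read measured activity.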
# BLM inh – qHTS Assay for Inhibitors of Bloom's syndrome helicase (BLM); RecQ-like DNA helicase BLM (Homo sapiens), P54132; recombinant BLM DNA unwinding, fluorescence dequenching; Potency, µM (titrated, usually from 56.1 µM), actives largely listed as inhibitors; 0.2% of 350,000 active; AID 2528, 2010; further: nearly all actives have a fitted effect of over 35% in size
# DNA dye displace – Counterscreen for APE1 Inhibitors: Fluorescent Dye Displacement Assay | shares compounds with APE1 inh-1 | DNA fluorescent dye displacement counterscreen, fluorescence | Potency, µM (highest dose often 28.5 µM), most hits filed as inhibitors | 7% of 480 active | AID 2564, 2010;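 further: loss of thiazole orange fluorescence as the dye is displaced from duplex DNA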
# Endo IV inh – Counterscreen for APE1 Inhibitors: qHTS Assay for Inhibitors of Endonuclease IV; shares compounds with APE1 inh-1; E. coli Endo IV, fluorogenic AP-site DNA cleavage; Potency, µM (titrated, usually from 27.1 µM), hits mostly inhibitors; 4% of 560 active; AID 2565, 2010
# APE1 inh-2 – Confirmation qHTS Assay for Inhibitors of the Human Apurinic/apyrimidinic Endonuclease 1 (APE1) | Potency, µM (titrated, usually from 57.1 µM), actives largely listed as inhibitors | shares compounds with APE1 inh-1 | 44% of 750 active | purified APE1, fluorogenic abasic-site DNA cleavage; further: nearly all actives have a fitted effect of over 30% in size
# APE1 FP – qHTS FP-Based Assay for Inhibitors of the Human Apurinic/apyrimidinic Endonuclease 1 (APE1); AID 2573, 2010; Potency, µM (top dose mostly 28.5 µM), actives largely listed as inhibitors; 7% of 480 active; shares compounds with APE1 inh-1; APE1 binding to TAMRA-labelled double-stranded DNA, fluorescence polarization displacement
# Hits are given with their value; n = inactive; u = inconclusive; x = not tested or not shown; [ ] = another dose, or the depositor's remark. The call rests on the fitted dose curve; in most records, active means well fitted curve in the direction sought with a large enough effect; inconclusive means small, poorly fitted or top-dose-only effect, or another doubt; inactive means no such curve, though single readings can be large; an effect the other way counts as inactive or inconclusive.
SMILES,FEN1 inhibitor,WRN inhibitor,RECQ1 helicase,L3MBTL1 inh,APE1 inh-1,BLM inh,APE1 inh-2,others
O=C(NCCc1ccccc1)c1nccc2ccccc12,n,n,x,n,n,x,x,
C[n+]1ccc(/C=C/c2ccc([N+](C)(C)C)cc2)c2ccccc21,22µM,x,x,x,x,x,x,
CC(O)C#C[Si](C)(C)c1ccccc1 (stereo not given),x,x,n,x,n,n,x,
N#CC1(C#N)C(c2ccccc2)OC23CCCCCC2C1(C#N)C(=N)O3 (stereo not given),n,n,n,n,n,n,x,
O=C(COc1ccc(F)cc1)NC1CC(=O)N(c2ccc3c(c2)OCCO3)C1 (stereo not given),n,x,x,x,x,n,x,
O=C(CCC1CCCC1)N1CCc2c([nH]c3ccccc23)C1c1ccc(Cl)cc1 (stereo not given),n,x,x,x,x,n,x,
O=C(CCn1cccn1)NCc1ccc(Cl)cc1,n,x,x,x,x,n,x,
COc1cc(NC(C)CCCNC(C)C)c2ncccc2c1OC (stereo not given),n,n,x,x,x,x,x,
CCOc1ccc(C2CC(=O)NC(NC(=O)c3ccc(C)cc3)=N2)cc1 (stereo not given),n,x,x,x,x,n,x,
COc1ccc(C2=C(C)C(=O)N(Cc3ccc(C(=O)NCc4cccc(C)c4)cc3)S2(=O)=O)cc1,n,x,x,x,x,n,x,
Cn1c(NCc2cccc(Cl)c2)nc2ccccc21,n,x,x,x,x,n,x,
COC(=O)c1ccc(Cn2nc(-c3ccc(C)cc3)ccc2=O)cc1,n,n,x,x,n,n,x,
COc1ccc(/C=C2/SC(=O)N(CCC(=O)Nc3ccc(C)cc3)C2=O)cc1OC,x,x,n,n,n,n,x,
NC(=O)c1ccc(-n2nnnc2SCC(=O)Nc2ccccc2)cc1,n,n,x,n,n,n,x,
O=C(Nc1ccc(-c2ccc3nncn3n2)cc1)c1ccc(Br)o1,n,u,n,x,n,n,n,
Clc1ccc(-c2csc(N/N=C/c3cccnc3)n2)c(Cl)c1,n,n,n,n,n,n,n,
Cc1nc2c(=O)[nH]c(=S)[nH]c2[nH]c1=O,28µM,20µM,x,x,x,x,x,
COc1c(O)cc2c(c1O)C(=O)CC(c1ccccc1)O2 (stereo not given),x,x,n,n,25µM,n,n,DNA dye displace=n;Endo IV inh=n;APE1 FP=n
COc1cc2c(NC3CCN(C)CC3)nc(N3CCCN(C)CC3)nc2cc1OCCCCCCN(C)C,22µM,x,x,x,x,x,x,
COc1ccc(S(=O)(=O)c2c(N)n(Cc3ccco3)c3nc4ccccc4nc23)cc1,u,35µM,n,28µM,n,u,x,
COc1ccccc1NC(=O)CSc1nc2c(oc3ccccc32)c(=O)n1-c1ccccc1F,n,x,x,x,x,n,x,
CCC(=O)OCOc1ccc(/C=C2/CCC(CN(C)C)C2=O)cc1 (stereo not given),n,11µM,x,x,x,x,x,
Cc1nc(C#N)nc(Oc2ccccc2)c1Cl,n,x,x,x,x,x,x,
O=c1cc(-c2ccccc2O)oc2c(O)c(O)ccc12,x,x,3.2µM,x,3.5µM,n,x,
Cc1ccc2c(CC(=O)Nc3nnc(C(C)C)s3)coc2c1C,n,x,x,x,x,n,x,
SMILES,FEN1 inhibitor,WRN inhibitor,RECQ1 helicase,L3MBTL1 inh,APE1 inh-1,BLM inh,APE1 inh-2,others
O=[N+]([O-])c1ccc(O/N=[N+](\[O-])N2CCN(c3ccccc3)CC2)c([N+](=O)[O-])c1,n,x,x,x,x,x,x,
O=C(CSc1ccc2nnc(-c3ccccc3)n2n1)NCc1ccco1,n,n,n,n,u,n,x,
CC1CCC(NC(=O)C(NS(=O)(=O)c2ccc(Br)cc2)C(C)C)CC1 (stereo not given),x,n,x,x,x,x,x,
CC(=O)Nc1nc2ccccc2n1CCOc1ccccc1,n,n,n,n[11.4 µM],n,n,x,
CC1(C)CO[C@H](CC(=O)O)CN1,x,x,n,x,n,n,x,
COc1ccc(-c2coc3cc(O)ccc3c2=O)cc1O,n,n,n,n,u,n,n,DNA dye displace=n;Endo IV inh=n;APE1 FP=n
COc1ccc(C(=O)NCCCNC(=O)c2ccccn2)cc1,n,n,x,x,n,n,x,
O=C(NNC(=O)c1ccc(Br)o1)c1ccc(NC(=O)c2ccccc2)cc1,n,n,n,n[11.4 µM],14µM,n,u,DNA dye displace=n;Endo IV inh=n;APE1 FP=n
Oc1ccc(C(=Nc2ccccc2)c2ccccc2)c(O)c1,u,n,x,x,x,x,x,
NC(=O)c1cc[n+](CC2=C(C(=O)O)N3C(=O)[C@@H](NC(=O)[C@@H](c4ccccc4)S(=O)(=O)[O-])[C@H]3SC2)cc1,40µM,x,n,x,u,x,n,Endo IV inh=n
CSc1nc(NCc2ccco2)c2sc3nc(C(C)C)c4c(c3c2n1)CC(C)(C)OC4,n,n,n,n,n,n,x,
Cc1ccccc1NC(=O)C(C)OC(=O)C1CCCO1 (stereo not given),x,n,x,x,x,x,x,
O=C(CCCSc1nc2ccccc2[nH]1)NC1CCCCC1,n,n,n,x,n,n,x,

# Screening data (PubChem BioAssay)
